# Source: PubChem
# JMJD2A Tudor inh: JMJD2A Tudor domain (human) inhibition | AlphaScreen JMJD2A-Tudor / H3K4me3 peptide binding | 390,000 compounds, 4.4% hits | O75164 | Potency, µM (titrated, usually from 114 µM), for the others: top-dose activity change, negative = inhibition, most hits filed as inhibitors; note: potency is the fitted concentration of half-maximal effect; % is set by controls: 0 for no effect and ±100 for the full control effect; nearly all actives have a fitted effect of over 50% in size
# Target sequence (O75164 whole entry, looked up, the tested form may be a part): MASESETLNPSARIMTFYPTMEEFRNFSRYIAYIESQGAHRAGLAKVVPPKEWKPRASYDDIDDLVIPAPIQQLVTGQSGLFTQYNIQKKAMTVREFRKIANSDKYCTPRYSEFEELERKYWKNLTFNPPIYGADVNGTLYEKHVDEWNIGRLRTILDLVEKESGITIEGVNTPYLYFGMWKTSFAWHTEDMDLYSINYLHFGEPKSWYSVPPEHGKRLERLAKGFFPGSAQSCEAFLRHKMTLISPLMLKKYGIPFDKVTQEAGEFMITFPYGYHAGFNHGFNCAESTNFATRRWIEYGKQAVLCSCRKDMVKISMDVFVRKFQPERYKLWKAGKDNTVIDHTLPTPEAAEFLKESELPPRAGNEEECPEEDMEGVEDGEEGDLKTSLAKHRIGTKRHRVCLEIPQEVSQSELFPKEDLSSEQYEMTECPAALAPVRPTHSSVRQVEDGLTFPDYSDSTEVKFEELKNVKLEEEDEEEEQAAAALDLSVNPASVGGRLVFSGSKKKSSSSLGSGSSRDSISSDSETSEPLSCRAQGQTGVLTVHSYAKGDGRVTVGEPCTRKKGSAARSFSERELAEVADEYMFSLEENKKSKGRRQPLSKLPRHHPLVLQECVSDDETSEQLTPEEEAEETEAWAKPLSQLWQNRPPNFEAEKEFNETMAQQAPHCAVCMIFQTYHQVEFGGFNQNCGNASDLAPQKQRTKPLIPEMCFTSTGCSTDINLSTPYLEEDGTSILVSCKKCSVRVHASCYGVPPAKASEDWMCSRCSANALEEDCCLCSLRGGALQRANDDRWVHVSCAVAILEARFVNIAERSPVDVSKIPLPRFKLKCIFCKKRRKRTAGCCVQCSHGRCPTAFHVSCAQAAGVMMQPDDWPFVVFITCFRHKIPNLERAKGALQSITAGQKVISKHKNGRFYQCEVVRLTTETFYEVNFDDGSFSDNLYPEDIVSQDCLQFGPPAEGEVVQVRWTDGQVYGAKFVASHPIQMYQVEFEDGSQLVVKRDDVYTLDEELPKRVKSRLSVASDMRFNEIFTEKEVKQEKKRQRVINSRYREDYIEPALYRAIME
# PI5P4K alpha inh: blocks human PI5P4K alpha kinase activity; max response, %; P48426; 330,000 compounds, 1.2% hits; PI5P4Kalpha enzyme, ADP-Glo luminescence, 60 min; hits give low values; active = max response of -50% or lower; inconclusive = between -30% and -50%; inactive = -30% or higher; note: value at the top dose of about 77 µM; % is set by controls: 0 for no effect and ±100 for the full control effect
#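 ADP-Glo luminescence end-point after a 60 min room-temperature kinase reaction. PI5P4Kalpha and substrate in HEPES pH 7.4 buffer with EGTA, 0.1% CHAPS and 5% DMSO; ATP at 5 microM final.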
# PLK1 PBD inh: inhibitors of human PLK1 polo-box domain binding; P53350; Plk1 PBD binding of FITC phosphopeptide, fluorescence polarization; Potency, µM, for the others: max response, negative = inhibition, actives largely listed as inhibitors; 360,000 compounds, 2.8% hits; AID 720504; note: potency is the fitted concentration of half-maximal effect; series mostly up to about 57 µM; % is set by controls: 0 for no effect and ±100 for the full control effect; nearly all actives have a fitted effect of over 65% in size
# BAZ2B inh: inhibitors of human BAZ2B bromodomain | AlphaScreen BAZ2B-H3K14Ac peptide displacement | Potency, µM (series often up to 114 µM), for inactives: at the highest dose activity change, negative = inhibition, hits mostly inhibitors | 360,000 compounds, 4.4% hits | AID 504333 | Q9UIF8; note: potency is the fitted concentration of half-maximal effect; % is set by controls: 0 for no effect and ±100 for the full control effect; nearly all actives have a fitted effect of over 60% in size
#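 Multi-concentration screen (max 110 uM) measuring displacement of acetylated histone H3 peptide from BAZ2B by AlphaScreen, using 50 nM protein, 50 nM peptide and 10 ug/mL streptavidin donor plus Ni-chelate acceptor beads.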
# KAT2A inh: inhibitors of human GCN5L2 histone acetyltransferase. Q92830. GCN5L2 HAT assay, ThioGlo1 CoA-SH fluorescence. Potency, µM (doses to about 58.9 µM), inactives show top-dose activity change, negative = inhibition, most hits filed as inhibitors. 390,000 compounds, 0.21% hits. AID 504327; note: potency is the fitted concentration of half-maximal effect; % is set by controls: 0 for no effect and ±100 for the full control effect
#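 Compounds, pin-transferred from DMSO stocks, meet 20nM GCN5L2 for 15 min before the reaction begins with H3(1-25) peptide (75uM) and acetyl-CoA (70uM). Thiol-reactive ThioGlo1 reports CoA release over 20 min at room temperature.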
# HP1b binding inh: HP1-beta chromodomain-methylated histone interaction inhibition | AlphaScreen HP1-beta / biotin-H3K9me3 peptide binding | 390,000 compounds, 0.56% hits | P83916 | Potency, µM (doses to about 114 µM), without a hit: at the top dose activity change, negative = inhibition, most hits filed as inhibitors; note: potency is the fitted concentration of half-maximal effect; nearly all actives have a fitted effect of over 70% in size
#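 AlphaScreen: HP1-beta (50 nM) preformed 30 min with biotin-H3(1-18)K9me3 peptide (50 nM) in PBS pH 7.4, 0.01% Tween-20. Compound added for 30 min at RT, then streptavidin donor/nickel chelate acceptor beads (10 ug/mL) for 30 min.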
# An asterisk follows results filed as active; ? = inconclusive; . = no result shown; [ ] = dose if it differs, or a comment. The list is not random: actives were taken first. Their share in the collection is about 7%. Unless noted, calls come from the whole dose curve; as a rule, active = well fitted curve in the direction sought with a large enough effect; inconclusive = small, poorly fitted or top-dose-only effect, or another doubt; inactive = no such curve, though single readings can be large; an effect the other way counts as inactive or inconclusive.
SMILES,JMJD2A Tudor inh,PI5P4K alpha inh,PLK1 PBD inh,BAZ2B inh,KAT2A inh,HP1b binding inh
Cc1cc(C(=O)CCl)c(C)n1-c1cccc(S(=O)(=O)N2CCOCC2)c1,-9%,-3,21µM*,?,-6%,-9%
CC1CCc2sc(NC(=S)NC(=O)c3ccccc3)c(C#N)c2C1 (stereo not drawn),-19%,-22,?,?,-3%,-11%
CCOc1ccccc1-c1c2cc(O)c(=O)cc-2oc2cc(O)c(O)cc12,1µM*,-55*,-10%,7.1µM*,1%,-91%
Cn1nccc1C(=O)N(CCN1CCCCC1)CC1CCCN(C2CCCC2)C1 (stereo not drawn),-8%,2,-14%,3%,1%,34%
CCOC(=O)c1scc(-c2ccccc2)c1S(=O)(=O)Nc1ccc(N(C)C)cc1,14µM*,.,.,20µM*,-2%,?
CN(C)c1cccc(C(=O)NCc2ccccc2)c1,-27%,-6,-10%,-17%,-4%,-7%
CC1=CC(C)(C)Nc2ccc(C)cc21,?,.,-1%,50µM*,2%,7%
COc1cccc(CNC(=O)c2ccc3c(c2)nnn3C2CCCC2)c1,2%,.,.,1%,1%,33%
CCc1ccc2c(c1)C1(NN=C(c3ccc(C)cc3)S1)C(=O)N2 (stereo not drawn),50µM*,-28,?,7.9µM*,-12%,18µM*
O=C1c2ccccc2C(=O)N1CCSc1n[nH]c(=S)s1,18µM*,-77*,-14%,?,?,?
N#Cc1c(NC(=O)c2ccncc2)sc2c1CCC2,63µM*,.,?,50µM*,?,-19%
O=C(O)CC/C(=C\c1ccc(N2CCCC2)c([N+](=O)[O-])c1)c1nc2ccccc2s1,-35%[57.1 µM],-21,34µM*,40µM*,2%,?
COc1ccccc1NC(=O)C(OC(=O)CNC(=O)c1ccccc1)c1ccccc1 (stereo not drawn),-19%,.,.,.,.,.
Cc1ccc2nc(-c3cccc(N)c3)oc2c1,-10%,.,0%,-7%,-6%,29%
O=C(NC1CCCC1)C(c1cccnc1)N(C(=O)c1csnn1)c1ccccc1Cl (stereo not drawn),50µM*,-11,?,7%,0%,14%
CCOc1ccccc1OCCN1CCCC1,20µM*,-13,-5%,-26%,-15%,-17%
CNc1nc(-c2ccc3c(c2)CCN3C(=O)c2ccccc2C)cs1,?,-1,?,50µM*,-3%,?
COc1cc(/C=C2/C(=O)N(c3ccc(Br)cc3)N=C2C)cc(OC)c1OC,35µM*,7,1.3µM*,40µM*,-18%,-35%
O=C(O)c1ccccc1NS(=O)(=O)c1ccc(NN=Cc2ccccc2F)c([N+](=O)[O-])c1,20µM*,?,24µM*,.,?,50µM*
C[C@H]1CN([C@@H](C)CO)C(=O)c2cccc(NC(=O)C3CC3)c2O[C@H]1CN(C)S(=O)(=O)c1cccs1,-4%,-2,-18%,.,0%,88%
Cc1cc(C)c2c(=O)n(CC(=O)N3CCC(N4CCCCC4)CC3)sc2n1,3.2µM*,-81*,3µM*,3%,32µM*,3.5µM*
CCN(CC)S(=O)(=O)c1ccc(OC)c(NS(=O)(=O)Cc2ccccc2)c1,-13%,-4,-10%,4%,-2%,17%
O=C(N=Nc1c(O)[nH]c2ccc(Br)cc12)c1ccccc1-n1cccc1,16µM*,.,1%,32µM*,-6%,?
Fc1ccc2[nH]c3c(N4CCN(c5ccccc5)CC4)ncnc3c2c1,?,2,-2%,40µM*,?,-10%
CSc1ccccc1Nc1ncnc(N)n1,-5%,-1,-2%,1%,-6%,7%
SMILES,JMJD2A Tudor inh,PI5P4K alpha inh,PLK1 PBD inh,BAZ2B inh,KAT2A inh,HP1b binding inh
O=NN(Cc1cccnc1)C(=O)NC1CCCCC1,.,0,27µM*,.,.,.
Cc1cc(N2CCOCC2)n2ncc(-c3ccccc3Cl)c2n1,30%,7,-4%,27%,-5%,70%
C#CCOCCOCCOCCNc1nc(N2CCN(C(=O)[C@H](CCCCN)n3cc([C@@H](N)CC(C)C)nn3)CC2)nc(N2CCN(C(=O)[C@H](Cc3ccc(O)cc3)n3cc([C@@H](N)CC(C)C)nn3)CC2)n1,79µM*,-2,-14%,56µM*,-7%,-7%
CCOc1ccccc1NC(=O)C(NCCc1ccc(OC)cc1)c1ccccc1 (stereo not drawn),24%,12,5%,50µM*,-5%,83%
COc1ccc(NC2CCCN(C(=O)c3ccc4[nH]c(C)c(C)c4c3)C2)cc1 (stereo not drawn),?,0,-3%,45µM*,-7%,-14%
Nc1c(C(=O)O)sc2nc(-c3ccc(F)cc3)cc(-c3ccccc3)c12,-23%,-14,30µM*,-16%,-11%,59%
O=C(CN1C(=O)C2C3C=CC(C3)C2C1=O)Nc1nc2ccccc2[nH]1 (stereo not drawn),11µM*,-9,-7%,-35%,-1%,6%
CCCCn1c(=S)[nH]c2ccc(N3CCOCC3)cc2c1=O,.,.,.,-17%,?,.
COc1cc(OC)c(OC)cc1CN1CCN(c2ccccc2OC)CC1,3.2µM*,.,-8%,?,1%,?
O=C(O)C(c1ccccc1)N1C(=O)/C(=C/c2cccs2)SC1=S (stereo not drawn),4µM*,-12,?,-10%,-2%,-20%
Nc1ncnc2c1ncn2[C@@H]1O[C@H](CNS(=O)(=O)CCCCl)[C@@H](O)[C@H]1O,-12%,-1,-15%,.,-2%,19%
NNC(=O)C(C(=O)OCc1ccccc1)c1ccccc1 (stereo not drawn),-21%,.,.,.,.,.
COc1ccc(S(=O)(=O)Nc2cc(SCC(=O)O)c(O)c3ccccc23)cc1,20µM*,-51*,1.5µM*,40µM*,73%,13µM*
CN(Cc1ccc(Cl)c(Cl)c1)C(c1cc2ccccc2o1)c1nnnn1C(C)(C)C (stereo not drawn),.,15,-5%,.,.,.
Cc1ccc(S(=O)(=O)c2nc(C(C)(C)C)oc2N2CCOCC2)cc1,35µM*,.,?,0%,0%,50µM*
Cc1cc(C(=O)COc2cccnc2[N+](=O)[O-])c(C)n1-c1ccccc1,-11%,-4,-4%,?,-3%,-4%
Cn1cccc1Cc1nnc(SCC(=O)Nc2ccc(F)cc2)n1-c1ccc(F)cc1,?,-5,24µM*,?,2%,-17%
COc1ccc(-c2nnc(-c3cccs3)o2)cc1OC,-1%,.,-12%,-4%,-3%,37%
Cc1ccc(S(=O)(=O)N2[C@@H](c3cccc(C)c3)C(C(=O)O)=C[C@H]2CC2CCCC2)cc1,-9%,3,?,.,-10%,29%
COC(=O)c1cc(C(=O)OC)cc(N2C(=O)CC(Sc3nc(C)cc(C)n3)C2=O)c1 (stereo not drawn),-17%,5,-14%,-11%,1%,53%
COC(=O)c1ccc(Oc2c(Cl)cccc2[N+](=O)[O-])cc1,?,-1,21µM*,?,-4%,?
CC(Sc1nccn1C)C(=O)c1ccc(Br)cc1 (stereo not drawn),-21%,-9,-11%,-26%,-5%,12%
Cc1ccc(NC(CC(=O)c2ccccc2)C(=O)O)cc1Cl (stereo not drawn),-22%[11.4 µM],-7,24µM*,-8%,-6%,14%
CCN(CCCNC(=O)CCc1nc(-c2ccc(C)cc2)no1)c1cccc(C)c1,-26%[11.4 µM],0,24µM*,?,-9%,?
